Assay results as given in the supplement of paper PMC12494721.
Where a name gives a salt, the structure may show the parent alone.

What was measured:
Conditions in all cases: 20 µM; incubation time: 27 h, anaerobic, 37 °C;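 for the amine columns active = adjusted P below 0.05 in both replicates with a change the same way and a mean fold change under 0.8 or over 1.25; inactive = the rest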
[1] = tested on: Clostridium sporogenes DSM 1664; test: growth (OD595) fold change vs plate DMSO controls (fold change (ratio)); higher = more growth
Procedure, shortened: (§1)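 Shaken 96-well cultures in mGAM, grown anaerobically for 27 h at 37 °C, were read at 595 nm. OD came from blank-subtracted readings, corrected for background with 20 µM compound solutions in water and scaled by a calibration factor of 5. Growth is the fold change versus the plate's median DMSO control. Values average 2 biological replicates, and any fold change above 1.5 is NA.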

Escherichia coli IAI1 [2] = test: as above
Procedure, shortened: as §1

[3] = tested on: Klebsiella aerogenes DSM 30053; test: as above
Procedure, shortened: as §1

[4] = tested on: Ruminococcus gnavus DSM 108212; test: as above
Procedure, shortened: as §1

[5] = tested on: Klebsiella aerogenes DSM 30053; test: fold change of Histamine concentration vs plate DMSO controls (fold change (ratio)); higher = more amine produced, active = hit call of the paper (significant change in both replicates, either direction)
Procedure, shortened: (§2)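 Each value is the fold change relative to DMSO-only wells on the same plate. Four gut bacterial strains were grown anaerobically in mGAM at 37 °C for 27 h in 80 µL wells, starting at OD 0.1 before a 1:1 dilution, with compounds at 20 µM final (sweeteners 50 µM). Whole cultures were extracted with cold acetonitrile/methanol containing 0.1% formic acid, centrifuged, and amines were quantified by LC–triple-quadrupole MS (dynamic MRM) against external calibration curves with within-batch drift correction. Values are means of 2 biological replicates.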

[6] = tested on: Clostridium sporogenes DSM 1664; test: fold change of Tryptamine concentration vs plate DMSO controls (fold change (ratio)); higher = more amine produced, active = hit call of the paper (significant change in both replicates, either direction)
Procedure, shortened: as §2

[7] = tested on: Ruminococcus gnavus DSM 108212; test: as above
Procedure, shortened: as §2

Escherichia coli IAI1 [8] = test: fold change of Putrescine concentration vs plate DMSO controls (fold change (ratio)); higher = more amine produced, active = hit call of the paper (significant change in both replicates, either direction)
Procedure, shortened: as §2

[9] = tested on: Klebsiella aerogenes DSM 30053; test: as above
Procedure, shortened: as §2

Escherichia coli IAI1 [10] = test: fold change of Cadaverine concentration vs plate DMSO controls (fold change (ratio)); higher = more amine produced, active = hit call of the paper (significant change in both replicates, either direction)
Procedure, shortened: as §2

[11] = tested on: Klebsiella aerogenes DSM 30053; test: as above
Procedure, shortened: as §2

[12] = tested on: Ruminococcus gnavus DSM 108212; test: fold change of 2-Phenylethylamine concentration vs plate DMSO controls (fold change (ratio)); higher = more amine produced, active = hit call of the paper (significant change in both replicates, either direction)
Procedure, shortened: as §2

Row | SMILES | growth [1] | growth (Escherichia coli IAI1 [2]) | growth [3] | growth [4] | fold change of Histamine concentration [5] | fold change of Tryptamine concentration [6] | fold change of Tryptamine concentration [7] | fold change of Putrescine concentration (Escherichia coli IAI1 [8]) | fold change of Putrescine concentration [9] | fold change of Cadaverine concentration (Escherichia coli IAI1 [10]) | fold change of Cadaverine concentration [11] | fold change of 2-Phenylethylamine concentration [12]
1 | CCCC[N+]1(C)[C@@H]2C[C@@H](OC(=O)[C@H](CO)c3ccccc3)C[C@H]1[C@@H]1O[C@@H]12 (stereo not given in full) [N-Butylscopolammonium bromide] | 0.954 | 1.22 | 0.974 | 1.06 | 1.03 (inactive) | 0.921 (inactive) | 0.946 (inactive) | 1.27 (inactive) | 1.01 (inactive) | 0.975 (inactive) | 0.99 (inactive) | 0.913 (inactive)
2 | Fc1ccc(Oc2ccnc3cc(Cl)cc(Cl)c23)cc1 | 1.06 | 1.01 | 1.02 | 1.04 | 1.02 (inactive) | 1.01 (inactive) | 0.957 (inactive) | 1.05 (inactive) | 1.02 (inactive) | 0.961 (inactive) | 1 (inactive) | 0.915 (inactive)
3 | CNC(=O)c1cc(Cl)cc(C)c1NC(=O)c1cc(Br)nn1-c1ncccc1Cl | 0.896 | 1.11 | 1.06 | 1.17 | 0.901 (inactive) | 0.953 (inactive) | 0.997 (inactive) | 1.02 (inactive) | 0.982 (inactive) | 0.964 (inactive) | 0.999 (inactive) | 1.01 (inactive)
4 | Nc1c([N+](=O)[O-])ccc(Oc2ccccc2)c1Cl | 0.859 | 0.991 | 0.998 | 1.03 | 0.974 (inactive) | 1.02 (inactive) | 1.01 (inactive) | 0.973 (inactive) | 1.01 (inactive) | 1.04 (inactive) | 1.01 (inactive) | 0.982 (inactive)
5 | CC(C)C[C@H](CN)CC(=O)O [Pregabalin] | 0.96 | 0.982 | 0.982 | 0.865 | 1.06 (inactive) | 1.04 (inactive) | 1.05 (inactive) | 1.03 (inactive) | 1 (inactive) | 1.02 (inactive) | 0.982 (inactive) | 1.06 (inactive)
6 | O=C(NC(=O)c1c(F)cccc1F)Nc1ccc(OC(F)(F)C(F)OC(F)(F)F)c(Cl)c1 (stereo not given) | 0.972 | 1.03 | 1.01 | 0.995 | 0.951 (inactive) | 0.981 (inactive) | 1.01 (inactive) | 1.01 (inactive) | 0.928 (inactive) | 0.872 (inactive) | 1.01 (inactive) | 0.957 (inactive)
7 | CC(=O)NC1CCSC1=O (stereo not given) [Citiolone] | 1.15 | 0.993 | 1.07 | 1 | 0.819 (inactive) | 1.05 (inactive) | 1.17 (inactive) | 1.02 (inactive) | 0.93 (inactive) | 0.99 (inactive) | 1.06 (inactive) | 1.31 (inactive)
8 | c1cc2ccc3cccc4ccc(c1)c2c34 [Pyrene] | 1.01 | 0.96 | 0.997 | 0.936 | 0.993 (inactive) | 0.953 (inactive) | 1.03 (inactive) | 1.01 (inactive) | 1.05 (inactive) | 0.969 (inactive) | 1.03 (inactive) | 1 (inactive)
9 | CCCSP(=O)(OCC)Oc1ccc(Br)cc1Cl (stereo not given) | 0.919 | 0.968 | 1.03 | 0.964 | 1.01 (inactive) | 1.03 (inactive) | 0.941 (inactive) | 1 (inactive) | 1.02 (inactive) | 1.03 (inactive) | 0.995 (inactive) | 0.9 (inactive)
10 | N#Cc1c[nH]cc1-c1cccc2c1OC(F)(F)O2 | 0.873 | 0.959 | 0.984 | 1.17 | 1.01 (inactive) | 1.03 (inactive) | 0.939 (inactive) | 0.993 (inactive) | 0.977 (inactive) | 1.08 (inactive) | 0.981 (inactive) | 0.972 (inactive)
11 | N#Cc1nn(-c2c(Cl)cc(C(F)(F)F)cc2Cl)c(N)c1[S+]([O-])C(F)(F)F (stereo not given) [Fipronil] | 1.26 | 1.11 | 1.1 | 1.28 | 0.947 (inactive) | 1.05 (inactive) | 1 (inactive) | 1.03 (inactive) | 0.981 (inactive) | 1.01 (inactive) | 1 (inactive) | 1.04 (inactive)
12 | N#C/N=C1\SCCN1Cc1ccc(Cl)nc1 | 1.01 | 0.969 | 0.996 | 1 | 0.995 (inactive) | 1 (inactive) | 1 (inactive) | 1.04 (inactive) | 0.994 (inactive) | 0.991 (inactive) | 1 (inactive) | 1.03 (inactive)
13 | CCC(COC(=O)c1cc(OC)c(OC)c(OC)c1)(c1ccccc1)N(C)C (stereo not given) [Trimebutine] | 0.842 | 0.979 | 0.999 | 0.868 | 0.944 (inactive) | 0.936 (inactive) | 1.06 (inactive) | 0.928 (inactive) | 1.01 (inactive) | 0.997 (inactive) | 1.01 (inactive) | 1.04 (inactive)
14 | C[C@]12CCC(=O)C=C1CC[C@@H]1[C@@H]2C(=O)C[C@]2(C)C(=O)CC[C@@H]12 [Adrenosterone] | 1.1 | 1.04 | 1.01 | 1 | 0.94 (inactive) | 1.02 (inactive) | 1.07 (inactive) | 1.09 (inactive) | 0.998 (inactive) | 1.01 (inactive) | 1.02 (inactive) | 1.07 (inactive)
15 | COc1ncc(F)c2nc(S(=O)(=O)Nc3c(F)cccc3F)nn12 | 1.08 | 0.984 | 1.08 | 1.15 | 0.874 (inactive) | 1.04 (inactive) | 0.984 (inactive) | 1.01 (inactive) | 0.997 (inactive) | 0.998 (inactive) | 1.03 (inactive) | 0.993 (inactive)
16 | C=C1C[C@@H]2[C@H](CC[C@]3(C)C(=O)CC[C@@H]23)[C@@]2(C)C=CC(=O)C=C12 [Exemestane] | 0.934 | 1 | 1.03 | 1.07 | 0.984 (inactive) | 1.07 (inactive) | 1.03 (inactive) | 1.05 (inactive) | 0.981 (inactive) | 0.996 (inactive) | 1 (inactive) | 1.02 (inactive)
17 | O=[N+]([O-])c1ccc2ccc3cccc4ccc1c2c34 [1-Nitropyrene] | 0.638 | 1.04 | 1 | 0.914 | 0.971 (inactive) | 0.785 (inactive) | 0.952 (inactive) | 1.03 (inactive) | 1 (inactive) | 0.96 (inactive) | 1.01 (inactive) | 0.967 (inactive)
18 | Clc1ccc(C(OCCN2CCCCC2)c2ccccc2)cc1 (stereo not given) [Cloperastine hydrochloride] | 1.14 | 1.07 | 1.06 | 0.788 | 0.884 (inactive) | 1.01 (inactive) | 0.88 (inactive) | 1.06 (inactive) | 0.988 (inactive) | 0.958 (inactive) | 1.03 (inactive) | 1 (inactive)
19 | NCC(CC(=O)O)c1ccc(Cl)cc1 (stereo not given) [Baclofen] | 1.11 | 1.17 | 1 | 1.33 | 1.04 (inactive) | 1.06 (inactive) | 1.1 (inactive) | 1.09 (inactive) | 0.988 (inactive) | 1 (inactive) | 1.03 (inactive) | 1.11 (inactive)
20 | C[CH2][Hg][S]c1ccccc1C(=O)[O-].[Na+] [Thimerosal] | 0.878 | 0.91 | 0.707 | – | 0.531 (inactive) | 0.986 (inactive) | 0.487 (active) | 0.936 (inactive) | 0.953 (inactive) | 0.896 (inactive) | 1 (inactive) | 0.496 (inactive)
21 | CC(=O)OCC(=O)[C@H]1CC[C@H]2[C@@H]3CC[C@H]4C[C@H](O)CC[C@]4(C)[C@H]3C(=O)C[C@]12C [Alfadolone acetate] | 0.985 | 1.26 | 0.997 | 1.11 | 1.03 (inactive) | 1.04 (inactive) | 1.02 (inactive) | 1.22 (inactive) | 0.981 (inactive) | 1.03 (inactive) | 0.977 (inactive) | 1.01 (inactive)
22 | CCOC(=O)c1cncn1[C@H](C)c1ccccc1 [Etomidate] | – | 1.22 | 0.988 | 0.931 | 0.992 (inactive) | – | 1.06 (inactive) | 0.985 (inactive) | 1.07 (inactive) | 0.973 (inactive) | 1.07 (inactive) | 1.19 (inactive)
23 | CN1[C@@H]2CC[C@H]1C[C@@H](OC(=O)[C@H](CO)c1ccccc1)C2 [(L) Hyoscyamine] | – | 1.03 | 1.06 | 1.08 | 0.941 (inactive) | – | 1.13 (inactive) | 0.992 (inactive) | 0.94 (inactive) | 0.923 (inactive) | 1.02 (inactive) | 1.11 (inactive)
24 | O=C1C=CC(=O)C=C1 [1,4-Benzoquinone] | 0.883 | 0.868 | 0.844 | 0.66 | 0.996 (inactive) | 1.02 (inactive) | 1.18 (inactive) | 0.967 (inactive) | 1 (inactive) | 0.943 (inactive) | 1.11 (inactive) | 1.66 (active)
25 | CN/C(=N\[N+](=O)[O-])NCc1cnc(Cl)s1 | 0.943 | 0.968 | 0.989 | 0.944 | 1.01 (inactive) | 0.953 (inactive) | 0.989 (inactive) | 0.98 (inactive) | 1 (inactive) | 1.07 (inactive) | 0.994 (inactive) | 1 (inactive)
